From PubChem BioAssay

Assay: probe aDKK1 binding to arrayed compounds – biochemical, biotinylated probe, 635/667 nm fluorescence, primary screen (AID 1099);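 further: score merges 667nm spot fluorescence with signal to noise across triplicate slides; reference of the scale not given here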
Details: small-molecule microarray, higher = more signal

Point of comparison: CCCCCC1=C2CNC(CCC)(C(=O)OC)C=C2C(C)C1=O (stereo not given), composite z-score 0.719. Against it:
- Cc1ccc(S[C@]2(C(=O)NCCN3CCOCC3)CC(=O)N(Cc3ccccc3Cl)[C@@H]2c2ccc(CO)cc2)cc1 — lower, -0.123
- C[C@@]1([C@@H](NC(=O)c2ccccc2)c2ccc(-c3ccccc3)cc2)C[C@H]1C1CCCCC1 — higher, 1.18
- COc1ccc(COC2OC[C@]3(C)[C@H]4C5=C(CN3C(=O)OC(C)(C)C)[C@H](C)C(CO)C(CO)C5CC[C@@H]24)cc1 (stereo not given in full) — higher, 1.06
- C=C(/C(=C/C[C@@H](OC(C)=O)c1ccc(OCCO)cc1)c1cnc2ccccc2c1)C(C)C — lower, -0.229
- C=CCOC(=O)[C@@H]1[C@H]2C(=O)O[C@H](c3ccccc3)[C@H](c3ccccc3)N2[C@H](c2ccc(OCCOC(=O)[C@@H]3C[C@@H]4C(=O)N[C@@H](Cc5ccccc5)C(=O)N4[C@@H]3c3ccc(O)cc3)cc2)[C@@]12C(=O)Nc1ccc(I)cc12 — lower, -0.191
- C=C(C)C1C(=C)CN([C@H](CO)c2ccccc2)C1=O (stereo not given in full) — lower, -0.172
- O=C1C2C=CC(C(O)c3ccc(F)cc3)N(Nc3ccccc3F)C2C(=O)N1c1ccccc1 (stereo not given) — lower, 0.131
- CCOc1cc(C(O)C2C=CC3C(=O)N(c4ccccc4)C(=O)C3N2Nc2ccccc2)ccc1O (stereo not given) — lower, -0.0126
- CCCCCN1CC=CC23O[C@@H]4/C=C\CCCOC(=O)C4[C@H]2C(=O)N(C(CO)C(C)C)[C@@H]3C1=O (stereo not given in full) — lower, -0.248
- CC(CO)N1C(=O)[C@@H]2C3C(=O)OCCC/C=C\[C@H]3OC23C=CCN(c2ccc4ccccc4c2)C(=O)[C@@H]13 (stereo not given in full) — lower, -0.146
- COCCCNC(=O)C1N=C(c2ccc(OCCCO)cc2)N(c2ccccc2)O1 (stereo not given) — lower, 0.0045
- COCCOC(=O)N1C(=O)[C@@]2(c3cc(C#CCCO)ccc31)[C@H](C(=O)N1CCN(c3ncccn3)CC1)[C@H]1C(=O)O[C@H](c3ccccc3)[C@H](c3ccccc3)N1[C@@H]2c1ccccc1OCCO — lower, 0.293
- CS(=O)(=O)CCOC(=O)C1=CC(CCCO)=CC(c2ccc(CN3CCCC3)cc2)N(Cc2cc3c(cc2Br)OCO3)C=C1C(=O)OCCS(C)(=O)=O (stereo not given) — lower, 0.525
- CCOC(=O)[C@H]1CC=C2CC1C(=O)N1CCC[C@@H]1[C@@H]2O[Si](C)(C)C(C)(C)C (stereo not given in full) — lower, -0.539
- COC(=O)[C@@]1(Cc2ccccc2)[C@H]2c3cc(C(=O)N4CCCC4)n(Cc4cccc5ccccc45)c3C[C@H]2CN1C(=O)c1ccccc1 — higher, 2.15
- CC(C)(C)OC(=O)CC[C@]1(C(=O)NCC(O)CO)COC(c2ccc(OCCCO)cc2)=N1 (stereo not given in full) — higher, 0.747
- CCc1oc(CC[C@@H](CO)NC(=O)NCCn2cc(C3(O)CCCCC3)nn2)c(C(=O)OC)c1C(=O)OC — lower, -0.0378
- COCCOC(=O)N1C(=O)[C@@]2(c3cc(C#Cc4ccc(OC)cc4)ccc31)[C@H](C(=O)N1CCCCCCC1)[C@H]1C(=O)O[C@H](c3ccccc3)[C@H](c3ccccc3)N1[C@@H]2c1ccc(OCCO)cc1 — higher, 2.34
- O=C(NCc1ccccc1)[C@@H]1c2ccccc2C(=O)N(CC23CC4CC(CC(C4)C2)C3)[C@H]1c1ccc(CO)cc1 — lower, -0.654
- COC(=O)[C@@]1(Cc2ccc(OC)cc2)[C@H]2c3cc(C(=O)N(C)C)n(Cc4cccc5ccccc45)c3C[C@H]2CN1C(=O)c1ccccc1 — higher, 1.8
- COc1ccc(C(O)C2C=CC3C(=O)N(c4ccccc4)C(=O)C3N2Nc2ccccc2F)cc1OCc1ccccc1 (stereo not given) — higher, 1.21
- COc1ccc(CCNC(=O)[C@@]2(C)c3ccccc3C(=O)N(Cc3cc(F)cc(C(F)(F)F)c3)[C@H]2c2ccc(CO)cc2)cc1 — lower, 0.362
- O=C1OCCC/C=C\[C@H]2OC34C=CCN(CCN5CCOCC5)C(=O)[C@H]3N(CCCO)C(=O)[C@@H]4C12 (stereo not given in full) — lower, -0.199
- COc1cc2c(cc1OC)CN(C(=O)[C@H]1[C@@H]3C(=O)O[C@@H](c4ccccc4)[C@@H](c4ccccc4)N3[C@@H](c3ccc(O)cc3)[C@]13C(=O)Nc1ccc(C#CC4=CCCCC4)cc13)CC2 — higher, 0.817
- C=CC[C@]12N=C(c3ccc(OCCCO)cc3)O[C@H]1c1ccccc1N(Cc1ccccc1)C2=O — higher, 1.21
- CN1C(=O)C2C=CC(C(O)c3ccccc3)N(Nc3ccccc3)C2C1=O (stereo not given) — higher, 0.754
- COc1ccc([C@H]2C[C@H]3C(Br)=C[C@@H]2C(=O)[C@]32CO2)cc1 — lower, -0.308
- CC(C)C(CO)N1C(=O)[C@@H]2[C@H]3C(=O)OCC=C[C@H]3OC23C=CCN(C(C)C)C(=O)[C@@H]13 (stereo not given in full) — lower, -0.202
- CCCCCN1CC=CC23O[C@@H]4/C=C\CCCOC(=O)C4[C@H]2C(=O)N(CCCO)[C@@H]3C1=O (stereo not given in full) — lower, -0.175
- CCCC[C@@H]1C[C@H]1[C@@H](NC(=O)c1ccco1)c1ccc(C(=O)OC)cc1 — lower, 0.0294
- C=CCOC(=O)[C@H]1[C@@H]2C(=O)O[C@@H](c3ccccc3)[C@@H](c3ccccc3)N2[C@@H](c2ccc(OCCOC(=O)[C@@H]3C[C@@H]4C(=O)N[C@@H](CCCCN(C)C)C(=O)N4[C@@H]3c3ccc(O)cc3)cc2)[C@]12C(=O)Nc1ccc(I)cc12 — lower, 0.26
- CN1C(=O)[C@]2(Cc3ccccc3)N=C(c3ccc(OCCCO)cc3)O[C@@H]2c2ccccc21 — lower, 0.566
- CN(C)CCCNC(=O)[C@@]1(c2ccc([N+](=O)[O-])cc2)CC(=O)N(C2CCCCC2)[C@@H]1c1ccc(CO)cc1I — lower, -0.116
- COCC(=C=CC[C@@H](O)c1ccccc1OCCO)C[C@@H](O)c1cc(Cl)cc(Cl)c1O — lower, -0.174
